Data reported in the antibiotic and cytotoxicity screens of Wong et al. (2023).
The whole screen tested about 39,000 compounds, of which about 3,300 (8.5%) were called active. For the sample, actives were picked, then their nearest neighbours and some compounds at random.

Each molecule was assayed on HepG2 (assay: cytotoxicity call (relative viability < 0.9)). Conditions: 10 µM.
In the case of C[C@@H]1CCCCO[C@@H](CN(C)Cc2ccccc2)[C@H](C)CN([C@H](C)CO)C(=O)c2cc(NC(=O)NC3CCCCC3)ccc2O1, the cytotoxicity call is reported as “inactive”. With C[C@@H]1CN([C@H](C)CO)C(=O)Cc2cc(NC(=O)Nc3cccc4ccccc34)ccc2O[C@H]1CN(C)Cc1ccncc1 the cytotoxicity call was “inactive”. In the case of COc1cc2nccc(Oc3ccc(NC(=O)C4(C(=O)Nc5ccc(F)cc5)CC4)cc3)c2cc1OC, the cytotoxicity call is reported as “inactive”. In the case of C[C@@H]1CN([C@H](C)CO)C(=O)Cc2cc(NC(=O)Nc3ccc(C(F)(F)F)cc3)ccc2O[C@H]1CN(C)S(C)(=O)=O, the cytotoxicity call is reported as “inactive”. In the case of CC(C)(C)[S@@](=O)N1Cc2cc(C(=O)N3CCCCC3)nc(-c3cccc(C4=CCCC4)c3)c2[C@H]1CCO, the cytotoxicity call is reported as “inactive”. For COc1ccc(S(=O)(=O)N(C)C[C@@H]2Oc3ncc(C#CCN(C)C)cc3C(=O)N([C@H](C)CO)C[C@@H]2C)cc1, the cytotoxicity call was “inactive”. Cc1cc(=O)nc(SCC(N)=O)[nH]1 was tested, and the cytotoxicity call was “active”. For CNC(=O)CN(C#N)c1nc(C)cc(C)n1, the cytotoxicity call was “inactive”. With Cc1cccc(S(=O)(=O)N2C[C@@H](O)COC[C@@H]3O[C@H](CC(=O)NCc4ccncn4)CC[C@H]32)c1 the cytotoxicity call was “inactive”. With COc1cc(/C=C/C(=O)N(C)CCN(C)C(=O)/C=C/c2cc(OC)c(OC)c(OC)c2)cc(OC)c1OC the cytotoxicity call was “inactive”. In the case of C[C@@H]1CN([C@H](C)CO)C(=O)c2cc(NC(=O)Cc3ccccc3)ccc2O[C@H]1CN(C)Cc1ccc(Oc2ccccc2)cc1, the cytotoxicity call is reported as “active”. C[C@H]1CN([C@@H](C)CO)C(=O)Cc2cc(NC(=O)CCCCCC(=O)Nc3ccccc3N)ccc2O[C@@H]1CN(C)Cc1ccc(-c2ccccc2)cc1 was tested, and the cytotoxicity call was “inactive”. For C[C@@H]1CCCCO[C@H](CN(C)Cc2ccccc2)[C@@H](C)CN([C@H](C)CO)C(=O)c2cc(NC(=O)Cc3ccccc3)ccc2O1, the cytotoxicity call was “inactive”. For C[C@@H]1CN([C@@H](C)CO)C(=O)c2cc(NC(=O)NC3CCCCC3)ccc2O[C@@H](C)CCCCO[C@H]1CN(C)CC1CCCCC1, the cytotoxicity call was “active”. For CCCCCCCCCCCCCCCCCCOC[C@H](COP(=O)(O)O[C@H]1[C@@H](O)[C@@H](O)[C@@H](O)C[C@@H]1OC)OC, the cytotoxicity call was “inactive”. COc1ccc(NC(=O)Nc2ccc3c(c2)C(=O)N([C@H](C)CO)C[C@H](C)[C@H](CN(C)CC2CCCCC2)OCCCC[C@@H](C)O3)cc1 was tested, and the cytotoxicity call was “inactive”.
